{
  "source": "the supplement of paper PMC6555819",
  "data": [
    {"tested_on": "FXR:RXRa (NR concentration 270 nM, RXRa partner concentration 90 nM)", "assay": "PBM binding z-score (relative to random genomic background probes); higher = stronger binding; sequences stand for … in GC…GCGATTGACAGCGTAGAATGAAGG", "summary_of_the_method": "(§1)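 Custom Agilent 4×180K protein-binding microarrays carried double-stranded probes. Their 34-nt variable regions held direct-repeat seeds, single-nucleotide variants, half-site ablations and random human genomic background sequences. Arrays were incubated 1 h with ligand-free nuclear receptor dimers in PBS pH 7.4, 2% milk, 0.02% Triton X-100, 1 mM DTT, 0.2 mg/mL BSA and 0.4 mg/ml salmon testes DNA. Antibodies against each partner (one per run) detected binding, and scanned fluorescence was regression-normalized. Binding z-scores use random background probes as reference.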", "values": [
      {"sequence": "TCATATAGGTAACCAGGTGAAAGTCCGTAAGTTA", "PBM binding z-score": 0.67},
      {"sequence": "TGAATGAGGCTATAAGATCAGGGAACGTTGCAAA", "PBM binding z-score": -0.518},
      {"sequence": "CCGACTGGGCCAAGGTTACCATAACGCACAGCCA", "PBM binding z-score": 0.00014},
      {"sequence": "AGAATGAGGTTATTAAGGTCAGGGAATTGCGGTC", "PBM binding z-score": 4.55},
      {"sequence": "CCTTACGAGTCACGAGGTTATAGCACGACGAGCG", "PBM binding z-score": 0.991},
      {"sequence": "GCTATTAGTTGAAAGGGCCACCGAATGATTCTCG", "PBM binding z-score": -0.0568},
      {"sequence": "GCTATTAGTTGAAAGGGCAACCGCATGATTCTCG", "PBM binding z-score": 0.581},
      {"sequence": "CCTGCTTGGTCATGGTCAGCTAATCTACAGTATG", "PBM binding z-score": -0.315},
      {"sequence": "CAAACTAGGTCACAGAGTTCAAAGTCCGTGCGTA", "PBM binding z-score": 6.27},
      {"sequence": "CGTCAAAGTTCACGGTAACGTAACAGAAAGCAGC", "PBM binding z-score": 7.1},
      {"sequence": "ATCTCTAGGTAAAGATAATTCAGTGAATGCAAAT", "PBM binding z-score": 0.311},
      {"sequence": "GGAACAAGGGCATTCGAGTTGATAGCATGGCGAT", "PBM binding z-score": 1.63},
      {"sequence": "CCTACTGGGGCATAAGGTTACCATAAGCCAGCCC", "PBM binding z-score": 0.331},
      {"sequence": "GATACAGGGTCAAGGCCAGAGCACGCGTATTGAT", "PBM binding z-score": 6.68},
      {"sequence": "CCTAGTTGGTCAAGGTCACTCACGCTATAGGTAC", "PBM binding z-score": 3.8},
      {"sequence": "TAGCCTGGGTCATTGGGCCAGTATAGTACGCATC", "PBM binding z-score": 3.3},
      {"sequence": "ATCTCTAGTTAAAAGTTCAGTGAATCCCGAGGAT", "PBM binding z-score": 0.652},
      {"sequence": "TCTGCTAGGTCAGTGGGTCAGCTAACGAGCTGCC", "PBM binding z-score": 1.49},
      {"sequence": "CCTTACGGGTCACGAGGTTTTAGCACGACGAGCG", "PBM binding z-score": 6.33},
      {"sequence": "GCTTACGGGTCAAAGGCTATAGCATGAATAGAAT", "PBM binding z-score": 5.51},
      {"sequence": "AGAATGAGGTTATTAAGTTCAGGGAATTGCGGTC", "PBM binding z-score": 2.41},
      {"sequence": "ACAGACAGGTGATGAAGGTAACTCCGGCTATCAT", "PBM binding z-score": 0.229},
      {"sequence": "ATCTCTAGGTAACAAGTTCAGTGAAAGAGAGGAC", "PBM binding z-score": 0.883},
      {"sequence": "CGTCCAAGGTCAAACGTCAGTGAAGAGATGACGG", "PBM binding z-score": 7.81},
      {"sequence": "AGTCACAGTTCAGGACGAGGTAACGTAAAGCACG", "PBM binding z-score": 1.01},
      {"sequence": "ACAGACAGGTGAGTGAAGGTAGCTCAGCTGGACG", "PBM binding z-score": -0.0191},
      {"sequence": "TTACCAAGGTGAAAGGTCGTTGGTGCACGCCTTG", "PBM binding z-score": 4.28},
      {"sequence": "GCTGCTAGGTCAACTCATGGTCAGCTAAAGCTCG", "PBM binding z-score": 4.3},
      {"sequence": "CGCACTAGGTCAAGGACAGTGAATCTCCGCACGC", "PBM binding z-score": 3.09},
      {"sequence": "CCAACTAGGTCATCCAGGACAGTGAATACATTGA", "PBM binding z-score": 3.96},
      {"sequence": "GCATATAGGTAGTACAAGGTGAAAGTCCGATTGT", "PBM binding z-score": 1.03},
      {"sequence": "GTGCCAAGGTGAATAGGTCGTTGATGAGTAGGCG", "PBM binding z-score": 0.631},
      {"sequence": "CGTCCAAGGTCAATGCTATGTCAGTGAAAGCATT", "PBM binding z-score": 6.33},
      {"sequence": "CGTCCAAGGTCTATGCTAGGTCAGTGAAAGCATT", "PBM binding z-score": 0.1},
      {"sequence": "CGAACGAGGGCATGAGTTGATAGAAAATGCCGAT", "PBM binding z-score": 0.363},
      {"sequence": "CGTCCAAGGTGAAAGGTCAGTGAAGAGATGACGG", "PBM binding z-score": 4.63},
      {"sequence": "CAAACTATGTCACAGAGGTCAAAGTCCGTGCGTA", "PBM binding z-score": 5.6},
      {"sequence": "TCTTGAAGATCAAAGGTTAAGAAAGCCGAAGCCT", "PBM binding z-score": 1.84},
      {"sequence": "TTACCAAGGTGATAGGTCGTTGATGCACGCCTTG", "PBM binding z-score": 0.534},
      {"sequence": "TCTGCTTGGTCAGTTGGTCAGCTAACGAGCTGCC", "PBM binding z-score": -0.433}
    ]},
    {"tested_on": "LXRa:RXRa (NR concentration 270 nM, RXRa partner concentration 90 nM)", "assay": "PBM binding z-score (relative to random genomic background probes); higher = stronger binding; sequences stand for … in GC…GCGATTGACAGCGTAGAATGAAGG", "summary_of_the_method": "as §1", "values": [
      {"sequence": "TCATATAGGTAACCAGGTGAAAGTCCGTAAGTTA", "PBM binding z-score": 0.846},
      {"sequence": "TGAATGAGGCTATAAGATCAGGGAACGTTGCAAA", "PBM binding z-score": -0.611},
      {"sequence": "CCGACTGGGCCAAGGTTACCATAACGCACAGCCA", "PBM binding z-score": 0.358},
      {"sequence": "AGAATGAGGTTATTAAGGTCAGGGAATTGCGGTC", "PBM binding z-score": 4.8},
      {"sequence": "CCTTACGAGTCACGAGGTTATAGCACGACGAGCG", "PBM binding z-score": 1.29},
      {"sequence": "GCTATTAGTTGAAAGGGCCACCGAATGATTCTCG", "PBM binding z-score": 0.0381},
      {"sequence": "GCTATTAGTTGAAAGGGCAACCGCATGATTCTCG", "PBM binding z-score": 0.701},
      {"sequence": "CCTGCTTGGTCATGGTCAGCTAATCTACAGTATG", "PBM binding z-score": -0.299},
      {"sequence": "CAAACTAGGTCACAGAGTTCAAAGTCCGTGCGTA", "PBM binding z-score": 6.12},
      {"sequence": "CGTCAAAGTTCACGGTAACGTAACAGAAAGCAGC", "PBM binding z-score": 6.15},
      {"sequence": "ATCTCTAGGTAAAGATAATTCAGTGAATGCAAAT", "PBM binding z-score": 0.4},
      {"sequence": "GGAACAAGGGCATTCGAGTTGATAGCATGGCGAT", "PBM binding z-score": 1.37},
      {"sequence": "CCTACTGGGGCATAAGGTTACCATAAGCCAGCCC", "PBM binding z-score": 1.69},
      {"sequence": "GATACAGGGTCAAGGCCAGAGCACGCGTATTGAT", "PBM binding z-score": 4.17},
      {"sequence": "CCTAGTTGGTCAAGGTCACTCACGCTATAGGTAC", "PBM binding z-score": 3.42},
      {"sequence": "TAGCCTGGGTCATTGGGCCAGTATAGTACGCATC", "PBM binding z-score": 1.88},
      {"sequence": "ATCTCTAGTTAAAAGTTCAGTGAATCCCGAGGAT", "PBM binding z-score": 1.49},
      {"sequence": "TCTGCTAGGTCAGTGGGTCAGCTAACGAGCTGCC", "PBM binding z-score": 1.09},
      {"sequence": "CCTTACGGGTCACGAGGTTTTAGCACGACGAGCG", "PBM binding z-score": 4.19},
      {"sequence": "GCTTACGGGTCAAAGGCTATAGCATGAATAGAAT", "PBM binding z-score": 3.89},
      {"sequence": "AGAATGAGGTTATTAAGTTCAGGGAATTGCGGTC", "PBM binding z-score": 3.29},
      {"sequence": "ACAGACAGGTGATGAAGGTAACTCCGGCTATCAT", "PBM binding z-score": 0.181},
      {"sequence": "ATCTCTAGGTAACAAGTTCAGTGAAAGAGAGGAC", "PBM binding z-score": 1.09},
      {"sequence": "CGTCCAAGGTCAAACGTCAGTGAAGAGATGACGG", "PBM binding z-score": 5.85},
      {"sequence": "AGTCACAGTTCAGGACGAGGTAACGTAAAGCACG", "PBM binding z-score": 0.828},
      {"sequence": "ACAGACAGGTGAGTGAAGGTAGCTCAGCTGGACG", "PBM binding z-score": -0.179},
      {"sequence": "TTACCAAGGTGAAAGGTCGTTGGTGCACGCCTTG", "PBM binding z-score": 3.47},
      {"sequence": "GCTGCTAGGTCAACTCATGGTCAGCTAAAGCTCG", "PBM binding z-score": 2.9},
      {"sequence": "CGCACTAGGTCAAGGACAGTGAATCTCCGCACGC", "PBM binding z-score": 2.28},
      {"sequence": "CCAACTAGGTCATCCAGGACAGTGAATACATTGA", "PBM binding z-score": 2.83},
      {"sequence": "GCATATAGGTAGTACAAGGTGAAAGTCCGATTGT", "PBM binding z-score": 0.23},
      {"sequence": "GTGCCAAGGTGAATAGGTCGTTGATGAGTAGGCG", "PBM binding z-score": 0.487},
      {"sequence": "CGTCCAAGGTCAATGCTATGTCAGTGAAAGCATT", "PBM binding z-score": 4.8},
      {"sequence": "CGTCCAAGGTCTATGCTAGGTCAGTGAAAGCATT", "PBM binding z-score": 5.48},
      {"sequence": "CGAACGAGGGCATGAGTTGATAGAAAATGCCGAT", "PBM binding z-score": 0.324},
      {"sequence": "CGTCCAAGGTGAAAGGTCAGTGAAGAGATGACGG", "PBM binding z-score": 4.11},
      {"sequence": "CAAACTATGTCACAGAGGTCAAAGTCCGTGCGTA", "PBM binding z-score": 5.73},
      {"sequence": "TCTTGAAGATCAAAGGTTAAGAAAGCCGAAGCCT", "PBM binding z-score": 2.29},
      {"sequence": "TTACCAAGGTGATAGGTCGTTGATGCACGCCTTG", "PBM binding z-score": 0.702},
      {"sequence": "TCTGCTTGGTCAGTTGGTCAGCTAACGAGCTGCC", "PBM binding z-score": -0.4}
    ]}
  ]
}
